This is a sample that favours compounds with a hit; in the whole collection about 9.3% have one here.
ELG1 genotoxic = inducers of genotoxicity in HEK293T ELG1-luciferase cells | HEK293T ELG1-luciferase reporter, luminescence, 16 h | Potency, µM (titrated, usually from 46 µM), inactives show at the top dose activity change, positive = activation, actives largely listed as activators | 1.3% of 330,000 active | AID 504466; also: % of control where 0% means no effect; nearly all actives have a fitted effect of over 60% in size
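After overnight (16 hr) compound treatment at 37 °C, ELG1-luciferase HEK293T cells were lysed with ONE-Glo; luminescence quantified 30 min later at room temperature.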
SMN2 splice up = enhancers of SMN2 splice variant expression; Potency, µM (top dose mostly 46.1 µM), for the others: at the highest dose activity change, positive = activation, most hits filed as activators; 2.8% of 210,000 active; HEK293 SMN2-luciferase splicing reporter, luminescence, 30-36 h; also: % of control where 0% means no effect; nearly all actives have a fitted effect of over 55% in size
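HEK293 cells carry an SMN2 […]–luciferase reporter in which exon 7 inclusion puts luciferase in frame. Cells were plated 10-12 h before compound addition, then incubated 30-36 h at 37C. ONE-Glo luminescence was read; sodium butyrate at 4.5 mM final served as control.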
Rab9 promoter act = Rab9 promoter activation | Huh7 Rab9 promoter-luciferase reporter, luminescence, 24 h | Potency, µM (doses to about 9.22 µM), inactives show top-dose activation, negative = inhibition, most hits filed as activators | 2.8% of 320,000 active; also: % of control where 0% means no effect; nearly all actives have a fitted effect of over 60% in size
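Huh7 cells stably carrying a Rab9 promoter-luciferase reporter, 1500 cells per well in OP-MEM I with 10% FBS, treated with compound 24 hours at 37C. Luciferase activity read by luminescence after 10 minutes with Amplite reagent.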
ELG1 repair inh = blocks ELG1-dependent DNA repair in HEK293T cells | 2.3% of 330,000 active | HEK293T ELG1-luciferase reporter, luminescence, 16 h; DNA damage induced by 5-fluorouridine | Potency, µM (series often up to 46.1 µM), for inactives: at the highest dose activity change, negative = inhibition, actives largely listed as inhibitors | AID 504467; also: % is scaled to controls: 0 for no effect and ±100 for the full control effect; nearly all actives have a fitted effect of over 55% in size
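Overnight (16 hr) co-exposure of 2,000 cells/well to 5-fluorouridine and compound at 37 °C preceded detection. Luciferase was quantified via ONE-Glo luminescence; loss of signal denotes inhibition.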
FLuc modulator = counter-screen for miR-21 project: firefly luciferase inhibitors or activators. P08659. purified FLuc, Km substrates, luminescence inhibition. Potency, µM (series often up to 57.5 µM), inactives show at the highest dose activity change, negative = inhibition, actives largely listed as inhibitors. 6.9% of 360,000 active. AID 588342;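 also: plate controls were vehicle for no effect and reference inhibitor for full effect; nearly all actives have a fitted effect of over 55% in size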
Target sequence (P08659 whole entry, looked up): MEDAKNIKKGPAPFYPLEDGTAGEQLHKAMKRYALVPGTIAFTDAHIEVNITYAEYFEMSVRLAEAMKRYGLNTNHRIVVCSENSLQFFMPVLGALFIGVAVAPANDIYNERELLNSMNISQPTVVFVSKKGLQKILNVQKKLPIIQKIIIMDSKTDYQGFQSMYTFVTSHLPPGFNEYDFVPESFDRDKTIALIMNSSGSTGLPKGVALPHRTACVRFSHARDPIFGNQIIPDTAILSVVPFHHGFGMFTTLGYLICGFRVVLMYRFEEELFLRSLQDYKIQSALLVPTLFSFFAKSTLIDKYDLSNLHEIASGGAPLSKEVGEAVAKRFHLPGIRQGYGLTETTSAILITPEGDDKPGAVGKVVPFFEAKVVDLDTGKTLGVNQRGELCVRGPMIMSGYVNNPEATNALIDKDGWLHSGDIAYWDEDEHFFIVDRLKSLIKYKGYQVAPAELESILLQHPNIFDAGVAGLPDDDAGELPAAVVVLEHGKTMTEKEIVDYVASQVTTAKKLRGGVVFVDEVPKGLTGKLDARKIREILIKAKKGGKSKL
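Purified P. pyralis luciferase (10nM final) with 10uM D-luciferin and 10uM ATP (Km levels) in 50mM Tris acetate pH 7.5, 10mM Mg acetate, 0.01% Tween-20, 0.05% BSA; qHTS 6-point titration, ~60 µM downward; luminescence read.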
NPC1 prom act = activators of NPC1 promoter. Huh7 NPC1 promoter luciferase reporter, 24 h. AID 485313. 2.4% of 320,000 active. Potency, µM (top dose mostly 9.22 µM), without a hit: at the highest dose activation, hits mostly activators; also: % of control where 0% means no effect; nearly all actives have a fitted effect of over 60% in size
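Huh7 cells stably carrying NPC1 promoter–luciferase, plated in Opti-MEM with 10% FBS for 2 h, were exposed to compound in DMSO for 24 h at 37 °C; luciferase reagent was added for 10 min and luminescence read.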
* marks the source's active call; other numbers are inactive results; ? = inconclusive; nt = not tested or not shown; [ ] = another dose, or the depositor's remark. Calls follow the shape of the dose curve; as a rule, active = well fitted curve in the direction sought with a large enough effect; inconclusive = small, poorly fitted or top-dose-only effect, or another doubt; inactive = no such curve, though single readings can be large; an effect the other way counts as inactive or inconclusive. Potency is read from the fitted curve at half-maximal effect.

SMILES	ELG1 genotoxic	SMN2 splice up	Rab9 promoter act	ELG1 repair inh	FLuc modulator	NPC1 prom act
C=CC[C@H](CC(=O)NCCO)C(=O)N[C@H](COC(=O)[C@H](CC=C)CC(=O)OC(C)(C)C)Cc1c[nH]c2ccccc12	-5.6%	nt	nt	23.1µM*	nt	nt
O=C(Nc1ccc(Br)c(C(F)(F)F)c1)c1ccccc1	2.0%	-12.7%	-1.4%	?	19µM*	-3.7%
COc1ccc2oc3ccc(OC)cc3c(=O)c2c1	?	?	2.82µM*	?	3.01µM*	3.16µM*
CCCCN(CC)CCNC(=O)CCC(=O)Nc1ccc2nc(N3CCN(C)CC3)cc(C)c2c1	5.9%	-11.1%	-3.3%	?	-4.4%	8.3%
COCc1ccc(CN2CCCC(CO)(Cc3ccccc3)C2)o1 (configuration not stated)	0.3%	nt	-7.9%	12.2%	-2.4%	1.2%
COc1ccc(Nc2nnc(SCC(=O)/C=C3/N(C)c4ccccc4C3(C)C)s2)cc1	-16.4%	-66.0%	-21.7%	25.9µM*	?	-13.0%
Cc1cc(C)cc(NC(=O)c2c(C)nc3ccccn23)c1	3.4%	3.2%	8.3%	-2.9%	-10.1%	-1.6%
Cc1ccc(C(=O)Nc2cccc([N+](=O)[O-])c2)cc1S(=O)(=O)Nc1ccc(NC(=O)c2ccccc2)cc1	-7.5%	?	-8.1%	5.17µM*	-0.4%	-1.5%
COC(=O)CSc1[nH]c2ccc(F)cc2c1[N+](=O)[O-]	3.2%	nt	-2.4%	17.3%	-0.9%	0.4%
COCCNC(=O)CSc1nc(-c2ccc(F)cc2)[nH]c1-c1ccc(Cl)cc1	nt	22.4%	nt	nt	1.2%	nt
Cc1ccc(C(=O)Nc2cc3nn(-c4ccccc4)nc3cc2Cl)c(C)c1	nt	-1.6%	nt	nt	1.5%	nt
COc1ccc(NC(=O)c2noc3c2CCC3)cc1	?	10µM*	0.501µM*	?	2.69µM*	1.41µM*
COc1cc(C(=O)NNC(=O)CSc2nnc3ccccn23)cc(OC)c1OC	-0.5%	nt	-3.1%	?	2.2%	-3.6%
O=C(O)c1ccccc1C(=O)Nc1ccc(-c2csc(-c3ccccc3)n2)cc1	?	71.8%	20.2%	?	16.9µM*	5.3%
COc1cc(OC)cc(C(=O)NC2CCCN(Cc3ccc(Cl)cc3)C2)c1 (configuration not stated)	-1.7%	nt	-3.9%	?	-3.9%	-3.0%
COc1ccc(NC(=O)N(Cc2cc3cc(OC)ccc3[nH]c2=O)CC2CCCO2)cc1 (configuration not stated)	-5.9%	5.9%	4.4%	10.3µM*	-6.4%	-0.2%
CNS(=O)(=O)c1ccc(NC(=O)c2ccc(Cl)cc2Cl)cc1	-0.4%	-9.4%	2.6%	-3.4%	-12.8%	-3.7%
CC(C)C(=O)Nc1ccc(C(=O)c2ccccc2)cc1	10.7%	?	?	?	?	17.8%
CCn1nc(C(=O)OCC(=O)NCC(C)C)c2ccccc2c1=O	2.9%	-4.3%	0.6%	-3.6%	-2.4%	-5.1%
COc1ccc(CNCc2ccc(C(=O)O)s2)cc1	nt	7.4%	nt	nt	0.4%	nt
C=CC[C@H](CC(=O)N[C@H](CO)Cc1ccccc1)C(=O)N[C@@H](COC(=O)[C@@H](CC=C)CC(=O)OC(C)(C)C)Cc1c[nH]c2ccccc12	-6.0%	nt	nt	?	nt	nt
O=C(c1ccc(Cl)s1)N1CCN(c2nc3ccccc3s2)CC1	-10.5%	-34.8%	2.1%	?	-8.8%	-0.4%
CCCCOC(=O)c1cccc(NC(=O)c2cc3ccccc3o2)c1	nt	3.55µM*	nt	nt	8.49µM*	nt
COc1ccccc1NC(=O)N1CCc2[nH]c3ccc(Cl)cc3c2C1	1.4%	-8.7%	-3.6%	16.4µM*	-2.0%	-0.3%
COc1ccc(OC)c(/C=N/Nc2nncn2/N=C/c2cc(OC)ccc2OC)c1	-1.9%	4.6%	-2.1%	?	15.1µM*	-8.8%
SMILES	ELG1 genotoxic	SMN2 splice up	Rab9 promoter act	ELG1 repair inh	FLuc modulator	NPC1 prom act
COc1ccc(CNn2c(-c3cccc(C)c3)nc3ccccc3c2=O)cc1OC	-10.5%	15.4%	-0.2%	14.6µM*	0.4%	-0.4%
Cc1ccc2nc(-c3ccc(NC(=O)CN4C(=O)NC(C)(c5ccc(OC(F)F)cc5)C4=O)cc3)sc2c1 (configuration not stated)	20.6µM*	nt	1.41µM*	?	5.36µM*	2.51µM*
O=C(COc1ccc2ccccc2c1Br)N1CCCCC1	18.3µM*	nt	?	?	15.1µM*	4.5%
Cc1ccc(-c2noc(C3CCN(S(=O)(=O)c4ccc5c(c4)OCCO5)CC3)n2)o1	-8.1%	-52.7%	-2.4%	23.1µM*	3.2%	-4.3%
Cc1noc(C)c1C(=O)N1CCC[C@@]2(CCN(c3ncccn3)C2)C1	nt	-5.4%	nt	nt	nt	nt
Fc1ccc(-c2csc(-c3nc(-c4ccc(Br)s4)cs3)n2)cc1	nt	-1.3%	nt	nt	2.4%	nt
COc1ccc(CCNC(=O)C2CCN(S(=O)(=O)c3ccc(NC(C)=O)cc3)CC2)cc1OC	-0.3%	nt	-0.2%	-1.1%	-0.9%	-3.8%
Cc1ccc2nc(NC(=O)CN3C(=O)C4CC=CCC4C3=O)sc2c1 (configuration not stated)	1.3%	12.7%	1.2%	?	10.7µM*	-5.3%
Cc1c(NC(=O)c2cccc(NC(=O)COc3ccccc3C#N)c2)c(=O)n(-c2ccccc2)n1C	-3.3%	nt	3.98µM*	?	1.35µM*	2.24µM*
NC(=O)c1ccc(-n2nnnc2SCC(=O)Nc2ccc(F)cc2)cc1	-1.3%	nt	9.7%[1.84 µM]	-4.8%	-1.3%	-1.6%
O=C(Nc1ccc(Cl)c(Cl)c1)c1ccccc1	?	nt	1.58µM*	?	3.79µM*	3.16µM*
O=C(C1=C[C@H](C2CC2)C[C@H](OCc2ccc(CO)cc2)O1)N1CCN(Cc2ccc3c(c2)OCO3)CC1	-9.7%	nt	-2.2%	6.51µM*	-0.4%	-3.6%
O=C(Cc1csc(NC(=O)Nc2cccc(Cl)c2)n1)NCc1ccccn1	2.4%	nt	?	19.1%	2.69µM*	22.4%
CCCc1nc2sc3c(c2c(=O)n1NC(=O)CCC(=O)O)CCCC3	-10.0%	9.6%	-1.8%	12.3%	?	-1.5%
COc1cccc(C2C(C(=O)Nc3ccc(Cl)cc3)=C(C)Nc3c(C(=O)Nc4ccccc4)cnn32)c1OC (configuration not stated)	nt	3.5%	nt	nt	-5.9%	nt
Cc1cccc(/C=N/Nc2nncc3ccccc23)c1	0.461µM*	2.51µM*	0.316µM*	?	0.849µM*	0.562µM*
Cc1ccc(-c2nnn(CCC(=O)NC(C)(C)C)n2)cc1	15.4%	?	?	?	?	22.4%
Cc1ccc(OCCSc2nc3ccccc3n2CC(=O)N2CCOCC2)cc1C	nt	nt	nt	nt	-1.0%	nt
Cc1ccc(S(=O)(=O)/N=C2/C=C(Sc3ncn[nH]3)C(=O)c3ccccc32)cc1	-2.2%	-6.9%[1.84 µM]	2.9%	16.4µM*	?	-3.1%
COc1ccc(NC(=O)c2ccc3[nH]c(C)c(C)c3c2)cc1	13.6%	nt	?	?	13.5µM*	20.2%
Cc1ccc(C(=O)N/N=C/c2c[nH]c3ccccc23)o1	?	nt	25.5%	?	23.9µM*	17.8%
COc1cccc(C=Nc2cccc3c(=O)[nH][nH]c(=O)c23)c1O	?	8.5%	-0.3%	?	0.601µM*	-3.2%
Cc1cc(C)n(-c2nc3ccccc3nc2Nc2cc(C(=O)O)ccc2C)n1	nt	15.0%	nt	nt	?	nt
